# Results from PubChem BioAssay AID588689 (Southern Research Specialized Biocontainment Screening …, 2011).
# Values joined by “and” are separate entries in the source; they are usually repeats but may differ in a detail not shown here. Equal values may be shown once. The campaign covered roughly 340,000 compounds. About 1,000 (0.29%) were called active. No stated cut-off is given here; in the data, inconclusive means inhibition above about 29% without an active follow-up result; inactive means below that. A selection follows. Measured potencies and affinities stand elsewhere.
# Molecular target: Genome polyprotein (Dengue virus type 2 (strain 16681-PDK53)) (UniProt P29991)
# Test: Dengue-2 NS5 methyltransferase inhibitors, primary screen, biochemical, confirmation dose response (AID 588689)
# Conditions: Dengue-2 NS5 methyltransferase capping enzyme assay, at 25 µM, stronger effect = higher value
# [1] = measured here: pilot screen replicate inhibition
Compound,inhibition,inhibition [1]
CC(=O)N1CCN(c2nc(N)c(C#N)c(CC#N)c2C#N)CC1,-8.51% (inactive),–
COc1ccc(S(=O)(=O)N2CCOCC2)cc1NC(=O)COC(=O)C1CC1C (stereo not given),-7.51% (inactive),–
CCCCc1nc2ccc(S(=O)(=O)O)cc2[nH]1,-2.87% (inactive),–
CC1=NN(c2ccccc2)C(=O)C1N=Nc1ccc(S(N)(=O)=O)cc1 (stereo not given),-3.93% (inactive),–
CCN(CC)CCNC(=O)Cn1c(=O)c2cccn2c2ccc(F)cc21,-0.65% (inactive),–
O=C(CNC(=O)c1ccc(Br)o1)NNC(=O)COc1ccccc1Cl,1.1% (inactive),–
COc1ccc2c(c1)-c1nc(/N=C/c3ccc(O)c(OC)c3)sc1CC2,27.5% (inactive),–
COc1ccc2c(c1)-c1nc(/N=C/c3ccccc3O)sc1CC2,29.6% (inactive),–
Oc1c(CN2CCOCC2)cc(CN2CCOCC2)c(O)c1CN1CCOCC1,20.2% (inactive),–
Oc1c(CN2CCOCC2)ccc(CN2CCOCC2)c1O,25.3% (inactive),–
C=CC(n1cncn1)C(O)(c1ccccc1)c1ccccc1 (stereo not given),-1.2% (inactive),–
O=C1C(Nc2ccc(O)cc2)=C/C(=N/S(=O)(=O)c2cccs2)c2ccccc21,22.4% (inactive),–
CCc1ccc(S(=O)(=O)/N=C2\C=C(Nc3cccc(C(=O)O)c3)C(=O)c3ccccc32)cc1,5.86% (inactive),–
Cc1ccc(NC2=C/C(=N/S(=O)(=O)c3cccs3)c3ccccc3C2=O)cc1C,1.44% (inactive),–
O=C1C(Nc2ccccc2)=C/C(=N/S(=O)(=O)c2cccs2)c2ccccc21,0% (inactive),–
CCc1ccc(S(=O)(=O)/N=C2\C=C(Nc3ccc(C(=O)O)cc3)C(=O)c3ccccc32)cc1,26.1% (inactive),–
Cc1ccc(S(=O)(=O)/N=C2\C=C(Nc3cccc(C(=O)O)c3)C(=O)c3ccccc32)cc1,9.52% (inactive),–
Cc1ccc(S(=O)(=O)/N=C2\C=C(Nc3cccc(C(=O)O)c3)C(=O)c3ccccc32)c(C)c1,13.2% (inactive),–
COC(=O)c1ccccc1NC1=C/C(=N\S(=O)(=O)c2cccs2)c2ccccc2C1=O,7.26% (inactive) and 0.39% (inactive),–
CCOC(=O)C1(CC2CCCCO2)CCN(Cc2c(C)cc(C)cc2-n2cccn2)CC1 (stereo not given),-10.8% (inactive),–
COc1ccc(S(=O)(=O)N2CCCCC2)cc1NC(=O)COC(=O)c1ccco1,-2.61% (inactive),–
O=C(Nc1ccc(F)cc1)OCCOc1ccc([N+](=O)[O-])cc1,-1.94% (inactive),–
CC(C)(C)OC(=O)COc1cc(F)ccc1[N+](=O)[O-],-8.99% (inactive),–
Cc1cc(NC(=O)C2C3C(=O)N(CCC(C)C)C(C(=O)NCc4ccccc4)C34C=CC2(C)O4)no1 (stereo not given),-10.5% (inactive),–
Cc1ccc(C(C)C)c(OCC(=O)NCC(c2cccs2)N2CCOCC2)c1 (stereo not given),0.74% (inactive),–
Cc1ccc(-n2c(-c3ccc(Cl)cc3Cl)n[nH]c2=S)cc1,-16.5% (inactive),-6.44%
COc1ccc(NS(=O)(=O)c2csc(C(=O)N3CCCC3)c2)c(OC)c1,-6.24% (inactive),–

Compound,inhibition,inhibition [1]
O=C(COC(=O)Cc1n[nH]c(=O)c2ccccc12)NNC(=O)c1ccc(Br)cc1,-4.04% (inactive),–
CCC(=O)Nn1c(C)nnc1C,-2.7% (inactive),–
Cc1ccc(S(=O)(=O)N2[C@@H](c3ccc(C(C)(C)C)cc3)C(C(=O)O)=CC[C@H]2c2ccc(Cl)c(Cl)c2)cc1,9.77% (inactive),–
Cc1ccc(S(=O)(=O)N2[C@@H](c3ccc(Cl)cc3)C(C(=O)O)=C[C@H]2CC2CCCC2)cc1,19.2% (inactive),4.89%
CCc1ccc([C@@H]2CC=C(C(=O)O)[C@H](c3ccc(Br)cc3)N2S(=O)(=O)c2ccc(C)cc2)cc1,25.8% (inactive),10.7%
Cc1ccc([C@H]2C(C(=O)O)=C[C@@H](CC3CCCC3)N2S(=O)(=O)c2ccc(C)cc2)cc1,20.2% (inactive),–
Cc1ccc(S(=O)(=O)N2[C@@H](c3ccc(Cl)cc3)C(C(=O)O)=CC[C@H]2c2ccc(Cl)c(Cl)c2)cc1,27.3% (inactive),–
Cc1ccc(S(=O)(=O)N2[C@@H](c3ccc(Br)cc3)C(C(=O)O)=CC[C@H]2c2cccc(Cl)c2)cc1,-1.32% (inactive),1.82%
Cc1ccc(S(=O)(=O)N2[C@@H](c3ccccc3)C(C(=O)O)=CC[C@H]2c2ccc(Cl)c(Cl)c2)cc1,10.4% (inactive),–
Cc1ccc([C@H]2C(C(=O)O)=CC[C@@H](c3ccc(C)cc3)N2S(=O)(=O)c2ccc(C)cc2)cc1,5.29% (inactive),-0.615%
O=C(N/N=C/c1cc(Br)c(Br)o1)c1cc2ccccc2o1,-5.43% (inactive),–
O=C1CCC[C@@H]2C[C@@]3(C[C@@H]4CCN1[C@H]24)Nc1cc(Cl)ccc1NC3=NCc1ccccc1,-11.9% (inactive),–
O=C(NCCCc1ccccc1)c1cccc(NC(=O)C2CCCCC2)c1,-8.46% (inactive),–
COc1ccc(C2=NN(C(=O)c3ccc(Cl)c([N+](=O)[O-])c3)C(c3ccccc3)C2)cc1 (stereo not given),-4.55% (inactive),–
Cc1ccc(NC(=S)NN2CCN(C)CC2)c(C)c1,3.57% (inactive),–
Cn1c2cc(C#N)sc2c2cnn(Cc3ccc(F)cc3)c(=O)c21,-9.27% (inactive),-3.06%
Cc1ccccc1-c1cc(C(=O)NCc2cccc(C(F)(F)F)c2)n(CC2CC(c3cccnc3)=NO2)n1 (stereo not given),5.79% (inactive),–
CCOc1ccccc1C=NNc1ccc([N+](=O)[O-])cn1,-10.8% (inactive),–
Cc1ccc(-c2cc(C(=O)N3CCC(C)CC3)c3ccccc3n2)cc1,-0.67% (inactive),–
COc1nnc(-c2ccccc2)s1,-4.6% (inactive),–
O=C(O)C1=CC[C@@H](c2ccc(Cl)cc2)N(S(=O)(=O)c2ccc(Cl)cc2)[C@H]1c1ccccc1,15.7% (inactive),–
Cc1ccc(S(=O)(=O)N2[C@@H](c3ccc(Br)cc3)C(C(=O)O)=CC[C@H]2c2ccc(Cl)cc2)cc1,26.7% (inactive),–
CCCCC1CCC(C(=O)NCC(c2ccco2)N2CCOCC2)CC1 (stereo not given),-3.1% (inactive),–
CCn1c(=O)c(-c2ccccc2)c(O)c2ccccc21,0% (inactive),–
CCCCn1c(=O)c(C(=O)OCC)c(O)c2ccccc21,3.24% (inactive),–
CCCCn1c(=O)c(-c2ccccc2)c(O)c2ccccc21,-4.09% (inactive),–
CCCCCn1c(=O)c(C(=O)OCC)c(O)c2ccccc21,-0.68% (inactive),–
